The values that follow come from ChEMBL document CHEMBL4513216, “Probing the Open Global Health Chemical Diversity Library for Multistage-Active Starting Points for Next-Generation Antimalarials” (ACS Infect Dis, 2020).

Structures are written as SMILES. Out of some 69,000 compounds screened, about 8,600 (12%) showed an effect of 50% or more. Many of the other results were omitted from the sample, so strong results are more common in it than they were.

The experiment relates to Plasmodium berghei. The experiment can be described thus: Screen against P. berghei liver stage (PbLuc), transformed with Luciferase, at 10uM. In kind it is functional, HepG2. Conditions: tested at 10 uM.
`O=C1[C@H]2CN(Cc3ccoc3)C[C@H]2CN1CCN1CCCC1`: the INHIBITION is given as 3.81%.

On to `CN1CCc2nc(C3CCCN(S(=O)(=O)N4CCCC4)C3)ncc2C1` (stereo not drawn), for which the INHIBITION is reported as 23.325%.

For `Cc1ccc(Cl)c(CN2CCN(C)C(C(=O)O)C2)c1F` (stereo not drawn), the INHIBITION is listed as -4.52%.

In the case of `Cc1ccc(CN2CCC(Cc3nnc(CO)n3C)CC2)cc1C`, the INHIBITION was 4.48%.

Regarding `O=C(NCC1(O)COCCN(Cc2cccc(O)c2)C1)c1cscn1` (stereo not drawn), the INHIBITION is given as -19.7%.

On to `O=C1CCSCC(C(=O)NCc2nc(-c3ccccc3)no2)N1` (stereo not drawn), for which the INHIBITION is 14.3%.

As for `CC(C)(CO)Nc1cc(-c2cn[nH]c2)ncn1`, the INHIBITION stood at 56%.

For the compound `N#Cc1ccc(OCC(O)CN2CCC(c3ccn[nH]3)CC2)cc1` (stereo not drawn), the INHIBITION came to 7.08%.

Consider `COCCN1CCC(N(Cc2noc(C3CC3)n2)C(C)=O)C1` (stereo not drawn), for which the INHIBITION amounted to 23.4%.

Turning to `O=C(NC1CCCN(c2ccccc2Cl)C1)c1nc(=O)[nH][nH]1` (stereo not drawn), the INHIBITION is given as -6.05%.

Take `CCn1nccc1CNc1[nH]cnc2nc(C)nc1-2`: the INHIBITION is 26.4%.

As for `c1c[nH]c2nc(C3CCNC3)nc-2c1` (stereo not drawn), the INHIBITION stood at 19.3%.

In the case of `COc1ncc(CN2C[C@@H]3CC[C@@](O)(c4ccc(C)cn4)[C@@H]3C2)cn1`, the INHIBITION was 41.2%.

With `Cc1cc(C2CCCN2C(=O)c2cc3c(s2)CCC3)no1` (stereo not drawn), the INHIBITION came out at 15.3%.

Consider `O=C(C[S+]([O-])Cc1c(Cl)cccc1Cl)N1CCc2sccc2C1` (stereo not drawn), for which the INHIBITION amounted to 50.5%.

As to `COc1cc(CN2CCC(COCc3ccccc3)CC2)cc(OC)c1`, the INHIBITION amounted to 33.7%.

As to `CCc1nc(C2CCCN2Cc2cc(C)nc3ccccc23)no1` (stereo not drawn), the INHIBITION came out at 60.75%.

With `COc1ccc(C2=Nn3c(CCCN)nnc3-c3ccccc3C2)cc1`, the INHIBITION was 18.4%.

On to `CC(C(=O)NCCOc1ccccc1)n1cncn1` (stereo not drawn), for which the INHIBITION was found to be 2.97%.

Consider `Cn1nc(COc2cccnc2)c2c1CCN(c1cnccn1)C2`, for which the INHIBITION amounted to 53.5%.

Regarding `CC(C)Cc1nc(C[S+]([O-])CC(=O)NCc2ccccc2)no1` (stereo not drawn), the INHIBITION is -5.1%.

On to `OCCc1ccccc1-n1ccnc1-c1cn(C2CCNCC2)nn1`, for which the INHIBITION amounted to 51.2%.

As to `CN(C)c1cc(CNC(=O)Nc2cccnc2N2CCCC2)ccn1`, the INHIBITION was -60.4%.

On to `CN1CCCN(c2nc(C3CC3)ns2)CC1`, for which the INHIBITION is listed as -31.5%.

On to `Cc1nc(-c2ccsc2)ccc1C(=O)NCCC1CCCO1` (stereo not drawn), for which the INHIBITION came out at 52.7%.

For `O=C(NCCN1CCCCCC1=O)c1ccc(=O)[nH]n1`, the INHIBITION was found to be 33.7%.

In the case of `COCCOCC(=O)N1CCCC(c2ncc[nH]2)C1` (stereo not drawn), the INHIBITION is reported as -45%.

For the compound `COc1cccc(OCC(=O)NS(=O)(=O)c2cccnc2)c1`, the INHIBITION is listed as -19.05%.

As for `Cc1nc(O)cc(CN2CC=C(c3cnn(C(C)(C)C)c3)CC2)n1`, the INHIBITION was -33.2%.

With `CCOc1ccc2cc(C(=O)NCCNc3ccc(C)nn3)[nH]c2c1`, the INHIBITION stood at -21.9%.

For the compound `COC1CN(C(=O)C2CC2)CCC(=O)N(C)c2ccccc21` (stereo not drawn), the INHIBITION is 29%.

For the compound `O=C(Cn1cccn1)NCC1CCCN(Cc2ccccc2)C1` (stereo not drawn), the INHIBITION was 13.7%.

With `CCn1cc(CN2CCCN(C(=O)c3cc(C)no3)CC2)cn1`, the INHIBITION is 25.4%.

As to `CN1CC[C@H](N(C)Cc2ccccc2)C[C@H](O)C1`, the INHIBITION was 18.4%.

For `CCc1nnc2n1CCN(C(=O)Cc1nc(-c3ccco3)oc1C)C2`, the INHIBITION was determined as -17.6%.

As to `NCc1cn(CC2CCCN(C(=O)NCc3ccc(Cl)cc3)C2)nn1` (stereo not drawn), the INHIBITION is 45.8%.

Take `Cc1ccc(C(=O)N2CCCC3(CCCC(=O)N3C)C2)cc1F` (stereo not drawn): the INHIBITION stood at 15.7%.

Take `O=C(NCc1cccc(F)c1)NCC(O)c1cccc(F)c1` (stereo not drawn): the INHIBITION is reported as -21.5%.

`Cc1cc(C(F)(F)F)nc(CNC(=O)CCC2CCCN(C)C2)n1` (stereo not drawn): the INHIBITION came to 29.4%.

Consider `COc1ncnc(N)c1CNCCc1ccccc1`, for which the INHIBITION is given as 75.4%.

Regarding `CC(C)n1cnnc1C1CCCN(C(=O)COCc2ccccc2)C1` (stereo not drawn), the INHIBITION is 2.3%.

Regarding `O=C([C@H]1C[C@H]2OCC[C@H]2N(Cc2ccccc2F)C1)N1CCCCO1`, the INHIBITION is 59%.

In the case of `CC(NC(=O)CCn1cncn1)c1nnc2n1CCCCC2` (stereo not drawn), the INHIBITION is 39.2%.

On to `Cc1ccc2nc(NCCN3CCOCC3)n(C)c(=O)c2c1`, for which the INHIBITION is recorded as -22.4%.

As to `CC(C)S(=O)(=O)N1C[C@@H](O)[C@H](N(C)Cc2ccc(F)cc2)C1`, the INHIBITION stood at 30.75%.

For `CN1CCN(C2CCN(C(=O)CCC3CCCC3)CC2)CC1`, the INHIBITION is recorded as 29.8%.

As for `Cc1cc(O)cc(=O)n1CCCC(=O)Nc1n[nH]c2ccccc12`, the INHIBITION was 9.96%.

On to `CCn1nnc2c1C(COC)CN(Cc1ccsc1)C2` (stereo not drawn), for which the INHIBITION is recorded as 21%.

Take `COc1ccc(C)cc1CN1CCCC1c1noc(C2CC2)n1` (stereo not drawn): the INHIBITION is 80.3%.

With `CS(=O)(=O)N1CCc2nc(NC(=O)Nc3c(F)cccc3F)sc2C1`, the INHIBITION was determined as 9.54%.

On to `Cc1ccc2c(c1)OC(C)CN2C(=O)CCc1cscn1` (stereo not drawn), for which the INHIBITION came out at 9.04%.

As for `Cc1cccc(NC(=O)[C@@H]2CCCN2Cc2ccccc2C#N)n1`, the INHIBITION is listed as 0.342%.

With `COCc1ncn2c1CN(C(=O)c1ccc3ccccc3n1)CC2`, the INHIBITION is listed as -6.3%.
